The sample as a whole holds a higher share of hits than the screen did.
Pf Dd2 growth: inhibitors of Plasmodium falciparum Dd2 growth; actives 4.3% (n = 120,000); Potency, µM (top dose mostly 28.9 µM), hits mostly inhibitors; P. falciparum Dd2 growth, SYBR Green, 72 h; active = well fitted inhibition curve with a large enough effect; note: nearly all actives have a fitted effect of over 65% in size
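Infected erythrocytes (Dd2, 0.3% parasitemia, 2.5% hematocrit final) are added to compound in RPMI-1640/Albumax II medium, grown 72 h at 37C in low oxygen, then lysed with saponin/Triton-X containing SYBR Green and read by fluorescence.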
Each line names hits and unclear results; the compound was inactive in the other large screens.

O=C(CCc1nc2ccc(Cl)cc2[nH]1)NCCc1noc(-c2cccnc2)n1	none
CC(C)c1ccc2c(c1)NC(c1ccncc1)=NC(c1cccs1)=N2	none
CCN1CC2(CCN(C(=O)C3CCCCN3Cc3ccccc3)CC2)OC1=O (stereo not given)	none
CCOc1ccc(NC(=O)CC2C(=O)N(c3ccc(OC)cc3)C(=O)N2C2CCCCC2)cc1 (stereo not given)	none
CN(CCO)C[C@@H]1CN(C(=O)c2ccc3c(c2)CCC3)C[C@@H]1CO	none
CCc1ccc(NC(=O)Cn2c(C)cc3nc4n(c(=O)c32)CCCCC4)cc1	none
COc1ccc(C(=O)N2CCC3(CC2)CC(OC)CCO3)cc1 (stereo not given)	none
COc1ccc(Nc2nc(-c3c(C)noc3C)cc3cc(CO)oc23)cc1OC	Pf Dd2 growth 7.94µM
CCc1ccc2c(c1)NC(c1ccc(C)cc1)=NC(c1cccs1)=N2	Pf Dd2 growth 13µM
Cn1c(CN2CCC3(CCNCC3)C2)nc2ccccc21	none
CCN(CC)C(=O)CC[C@@H]1CNC(=O)[C@@H]2C[C@H](NCc3ccc(F)cc3)CN12	none
CCc1cccc2c(C(CC(=O)NCc3ccc4c(c3)OCO4)c3ccc(OC)c(OC)c3)c[nH]c12 (stereo not given)	Pf Dd2 growth 4µM
COc1cc2c(cc1OC1CCCC1)NC(=O)C21CCN(c2ncccn2)CC1	none
O=S(=O)(c1cccs1)N1C[C@@H](c2ccc(F)cc2)[C@@H]2[C@H]1C1CCN2CC1	Pf Dd2 growth 5.6µM
Cc1cccc(N2CCN(C(=O)c3noc(-c4ccc[nH]c4=O)n3)CC2)c1	none
Cc1ccc(CN2CCC(N3CCCNC3=O)CC2)cc1	none
COc1ccc(CN2C(=O)[C@@H]3C[C@@H](CN3Cc3ccc(S(C)(=O)=O)cc3)Oc3ccccc32)cc1	none
COc1cccc2c1ccn2CCNC(=O)C1CC(=O)N(c2n[nH]c3ccccc23)C1 (stereo not given)	none
CCNC(=O)CN1C(=O)NC(CCc2ccccc2)(C2CCNCC2)C1=O (stereo not given)	none
COCCNC(=O)[C@@H]1C[C@@H](O)CN1C1CCN(C(=O)c2ccc3c(c2)OCO3)CC1	none
Cc1ccsc1C(=O)N1CCC(O)(c2ccccc2)[C@H](N(C)C)C1 (stereo not given in full)	none
COC[C@@H]1CN(Cc2cccc(OC)c2OC)C[C@H]1C(=O)N(C)C	none
CN1CCN(Cc2ccc(Nc3cnc4ccc(N5CCOCC5)nn34)cc2)CC1	none
O[C@]1(c2ccccc2)CCN(Cc2ccco2)C[C@H]1N1CCCC1	Pf Dd2 growth 0.63µM
c1ccc(-c2ccc3ncc(Nc4ccc5c(c4)OCCO5)n3n2)cc1	none
CCc1cc(=O)n(CC(=O)Nc2ccccc2)c(-c2ccccc2)n1	none
COCC(=O)N1CCC(C(=O)N2CCC2c2ccccc2)CC1 (stereo not given)	none
CNC(=O)N1C[C@@H](CN(C)C)[C@H](NC(=O)c2ccccc2OC(F)(F)F)C1	none
CC(=O)Nc1ccc(CN2CCOC[C@H]2c2ncc(-c3ccc(F)cc3F)[nH]2)cc1	none
COc1ccc(C(=O)N2CCC3(C2)C(=NC2CCCCC2)NC(=O)N3c2cccnc2)cc1 (stereo not given)	none
O=C(O)CCNc1c(-c2ccc(F)cc2)nc2cnccn12	none
CN1C[C@H]2CN(Cc3c[nH]c4ccccc34)CCN2C1=O	none
NC(=O)c1ccc(Nc2cnc3ccc(-c4ccccc4)nn23)cc1	none
CC(O)c1cc2n(n1)CCN(C1CCN(C(=O)c3cnccn3)CC1)C2 (stereo not given)	none
Cc1ccccc1C(=O)N1CCC(C(NC(=O)c2cccs2)C(=O)N2CCCCC2)CC1 (stereo not given)	none
Cc1ccc(C)c(NC2=C(c3ccc(C(F)(F)F)cc3)C(=O)c3ccccc32)c1	Pf Dd2 growth 1.4µM
Cc1cccc(C)c1-n1ncc(C(=O)NCc2ccc3c(c2)OCO3)c1C1CCN(C(=O)OC(C)(C)C)CC1	none
COc1ccc2c(c1)C=C(CN1CCC(CO)(Cc3ccccc3Cl)CC1)CO2	Pf Dd2 growth 8.9µM
COc1cccc(N2C(=O)NC(=NC3CCCCC3)C23CCN(C(=O)c2ccc(C(F)(F)F)cc2)C3)c1 (stereo not given)	none
COCC1CN(Cc2cccc3[nH]ccc23)CC12CCNCC2 (stereo not given)	none
CCOc1ccc(CN(CCc2ccc3c(c2)OCO3)Cc2cc(OC)ccc2O)cc1	Pf Dd2 growth 0.71µM
O=C(Cc1c[nH]c2ccccc12)NC1CCCc2c1[nH]c1ccc(F)cc21 (stereo not given)	Pf Dd2 growth 13µM
Cc1ccsc1C(=O)N1CCC(c2nn(C)c3c2COCC3)CC1	none
Cc1noc(C)c1CN1CCNc2cc(-c3ccccc3)ncc2C1	none
OC(Cc1ccccc1)c1ccc2c(c1)CN(Cc1ccc(OC(F)F)cc1)CCO2 (stereo not given)	none
COCc1nnc2n1CCC(NC(=O)COc1ccc(Cl)cc1)CC2 (stereo not given)	none
O=C1[C@@H]2C[C@@H](CN2C2CCOCC2)Oc2ccccc2N1Cc1ccccn1	none
CCN(CC)C(=O)CC[C@H]1CNC(=O)[C@@H]2[C@@H](CCN2Cc2csnn2)N1C	none
CC(=O)N1CCCN(C(=O)c2cnc3c(c2)N(C(=O)CCc2ccccc2)CCC3)CC1	none
Cn1cc(C(=O)N2CCC(N(Cc3ccccc3)C3CCOCC3)CC2)cn1	none
Cc1nc(-c2ccco2)cc([C@H]2CN3CC[C@H]2C[C@@H]3CNC2CCOCC2)n1	Pf Dd2 growth 11.2µM
Cc1ccc(-n2cc(CN(C)C(C)C(=O)N(C)C)c(-c3cccc(C)c3)n2)cc1 (stereo not given)	Pf Dd2 growth 3.98µM
CCN1C(=O)CCN(Cc2ccc(C)c(C)c2)CC12CCOCC2	none
O=C1c2[nH]nc(-c3ccccc3O)c2C(c2cccc(O)c2)N1Cc1ccncc1 (stereo not given)	none
O=C(O)c1ccc(C2CCCN(C(=O)CN3CCc4ccccc4C3)C2)cc1 (stereo not given)	none
Cc1ccccc1Nc1c(-c2ccccc2O)nc2sccn12	none
Cc1ccc(-c2nnc(Nc3ccc(Br)cc3)c3ccccc23)cc1S(=O)(=O)N1CCN(C)CC1	Pf Dd2 growth 5.6µM
O=C(NCc1ccc(C(F)(F)F)cc1)C1CN(c2cccc(Cl)c2)C(=O)N1 (stereo not given)	none
CS(=O)(=O)c1ccc(CN2CCOC[C@H]2c2ncc(-c3ccc(Cl)cc3)[nH]2)cc1	Pf Dd2 growth 11µM
O=C(NC1CCCc2c1[nH]c1ccc(F)cc21)c1cccs1 (stereo not given)	none
CCCNC(=O)C1N(c2ccc(OC)cc2)C(=O)C12CCCCC2 (stereo not given)	none
COc1ccc(CC(=O)N2Cc3ccccc3CC23CCCN(C(=O)CCCN)C3)cc1 (stereo not given)	none
O=C(Nc1cccc(-c2nnc3n2CCCC3)c1)c1ccccn1	none
O=C(C1CCOC1)N1CCC2(CC1)NCCc1c2[nH]c2ccccc12 (stereo not given)	none
Cc1ccc(-c2ccc3nnc(CNC(=O)c4cccc5[nH]ccc45)n3n2)cc1C	none
C#CCN(C)C[C@H]1CN2CC[C@H]1C[C@@H]2CNS(=O)(=O)c1ccccc1	none
O=C([C@@H]1C[C@H](Oc2cccnc2)CN1C(=O)c1cccnc1)N1CCCC1	none
COc1cc(C2CC(=O)N(Cc3ccc(F)cc3)c3ccccc3S2)cc(OC)c1OC (stereo not given)	Pf Dd2 growth 1.12µM
O=C(NCCn1ccn2nc(-c3ccc(F)cc3)cc2c1=O)c1ccsc1	none
COCC1CN(Cc2c[nH]c3ccccc23)CC12CCNCC2 (stereo not given)	none
CCOC(=O)C1CCCN(C(=O)Cn2ncc3c4ccccc4n(C)c3c2=O)C1 (stereo not given)	none
OCC#Cc1ccc(CN2CCC3(CCNCC3)C2)cc1	none
CN1C(=O)CO[C@H]2CN(c3ccc(C#N)cn3)C[C@H]21	none
COc1cccc([S+](=O)([O-])N2CCCC3(CC(Cc4ccccc4)=NO3)C2)c1 (stereo not given)	none
CN(C)CC(=O)N1C[C@@H]2C[C@H](C1)c1ccc(-c3ccccc3CN3CCOCC3)c(=O)n1C2	none
Cc1noc(C)c1S(=O)(=O)N1CC(N(CC(C)C)C2CCOCC2)C1	none
c1ccc(Nc2cc3c(cn2)CN(CC2CC2)CCN3)cc1	Pf Dd2 growth 13µM
O=C1c2c(nc(CNc3ccc(OC(F)(F)F)cc3)n2Cc2ccccc2)NCCN1CCN1CCOCC1	Pf Dd2 growth 5µM

Bioassay records: PubChem, National Center for Advancing Translational Sciences (NCATS)
